# Screening results as filed in PubChem.
# This is a sample that favours compounds with a hit; in the whole collection about 1.2% have one here.
# Rv3671c inh: Rv3671c (M. tuberculosis) protease inhibition | P9WHR9 | inhibition, % at 5.96 µM | 320,000 tested, 0.048% active | AID 2606; in the data active = inhibition above about 38%;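 also: extracellular domain of Rv3671c used as enzyme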
# Target sequence (P9WHR9 whole entry, looked up, the tested form may be a part): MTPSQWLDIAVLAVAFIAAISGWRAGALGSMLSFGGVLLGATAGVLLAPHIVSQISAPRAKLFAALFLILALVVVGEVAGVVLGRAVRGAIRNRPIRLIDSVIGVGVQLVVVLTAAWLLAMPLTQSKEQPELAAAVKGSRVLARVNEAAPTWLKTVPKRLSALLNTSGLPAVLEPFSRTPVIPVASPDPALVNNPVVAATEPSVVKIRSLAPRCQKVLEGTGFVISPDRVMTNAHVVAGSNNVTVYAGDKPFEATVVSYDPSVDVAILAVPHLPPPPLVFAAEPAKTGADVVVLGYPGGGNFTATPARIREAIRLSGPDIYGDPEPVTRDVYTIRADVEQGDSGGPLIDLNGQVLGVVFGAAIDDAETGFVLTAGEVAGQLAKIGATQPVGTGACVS
# FadD28 binding: M. tuberculosis FadD28 bisubstrate binding inhibition; FadD28 bisubstrate probe binding, fluorescence polarization; inhibition, % at 12.5 µM; 360,000 tested, 0.22% active; AID 588549; in the data active = inhibition above about 8.5%, passing the limit was not always enough; inconclusive = no clear call, values can overlap the other calls
# UGM FP inh: blocks M. tuberculosis UGM enzyme; purified UGM, fluorescence polarization probe displacement; inhibition, % at 10 µM; 320,000 tested, 0.06% active; AID 504406; in the data active = inhibition above about 10%, passing the limit was not always enough; inconclusive = no clear call, values can overlap the other calls
# PriA SSB inh: K. pneumoniae PriA-SSBct interaction inhibition. AlphaScreen SSBct-PriA binding, biotinylated peptide. inhibition, % at 33 µM. 430,000 tested, 0.6% active; in the data active = inhibition mostly above about 37%, no sharp cut-off; inactive = mostly below about 20%
# PrPC TRFRET: cell surface PrPC inhibition, primary TR-FRET screen; P04156; TR-FRET read-out; inhibition, % at 13.8 µM; 370,000 tested, 0.43% active; AID 720596; in the data active = inhibition above about 24%
# PrP 5UTR inh: suppresses PrP 5' UTR mRNA reporter expression; cell-based PrP 5' UTR mRNA reporter, plate reader; inhibition, % (no concentration beside the values); 340,000 tested, 0.35% active; in the data active = inhibition above about 52%
# Numbers stand for hits; . = inactive; ? = inconclusive; / = no result shown; + = active, no number; ! = not confirmed by another sample.
SMILES,Rv3671c inh,FadD28 binding,UGM FP inh,PriA SSB inh,PrPC TRFRET,PrP 5UTR inh
COc1ccc(C(=O)NCc2nnc(SCC(=O)Nc3nnc(C)s3)n2C2CCCCC2)cc1,/,/,/,.,/,/
COc1ccc(OC)c(-c2ccc(=O)n(CCNC(=O)Nc3ccccc3Cl)n2)c1,/,/,/,.,/,/
CC(C)CCN1C(=O)c2cccc3c(N)ccc(c23)C1=O,.,.,18,.,.,.
CCCN1CCCc2cc(CCNS(=O)(=O)c3ccccc3Cl)ccc21,/,/,/,+!,/,/
Cc1csc(N2CCCC2c2nc3cc(C(F)(F)F)ccc3n2CCOCCO)n1 (centres undefined),.,.,.,48,.,.
C#CCn1c(=NC(=O)Cc2cccc3ccccc23)sc2cc(OC)ccc21,/,/,/,.,/,/
Cc1ccc(N2CC(C(=O)NCCn3ccnc3-c3ncccn3)CC2=O)cc1C (centres undefined),/,/,/,43,/,/
O=C(NCc1ccco1)c1ccc(N2CCC(Cc3ccccc3)CC2)nn1,/,/,/,.,/,/
Cc1ccc2ccc3cccnc3c2n1,.,.,.,50,.,.
Cc1csc(N2CCCC2c2nc3cc(Cl)c(N4CCCCC4)cc3n2CCOCCO)n1 (centres undefined),.,.,.,.,.,.
Cc1ccc(S(=O)(=O)N2CCCCC2C(=O)Nc2nc(-c3ccccn3)cs2)cc1 (centres undefined),/,/,/,65,/,/
COc1ccc(S(=O)(=O)Nc2cc(Sc3ncn[nH]3)c(O)c3ccccc23)cc1,/,/,/,/,57,/
N#Cc1c(N)sc(=S)c2c1CCCC2,.,.,.,64.9,.,.
CCOC(=O)C(C#N)=CNc1cc(C(C)(C)C)sc1C(C)=O,/,/,/,.,/,/
CCOC(=O)c1nn(-c2ccccc2Cl)c(=O)cc1OS(=O)(=O)c1ccc2c(c1)CCCC2,/,/,/,.,/,/
O=C1/C(=C/C=C/c2ccco2)SC(=S)N1c1ccc(O)cc1,.,18,.,.,.,.
C=C1[C@@H](C)[C@H]2[C@H](Cc3ccccc3)NC(=O)[C@]23OC(=O)C=C[C@H](O)CCC[C@@H](C)CC=C[C@H]3[C@@H]1O,/,/,/,.,/,/
Cc1ccc(C)c2sc(N(Cc3ccccn3)C(=O)c3ccc(N(C)C)cc3)nc12,/,/,/,.,/,/
CCN(CC)CCCNC(=O)c1cc(Sc2nnc(C)s2)nc2ccccc12,.,.,25,.,.,.
Cc1[nH]c2nc3c(c(=O)n(C)c(=O)n3C)n2c1C,/,/,/,.,/,/
COc1ccc(CCN2CC3=C(C2=O)[C@@H](c2ccc(Cl)c(Cl)c2)NC(=O)N3)cc1,/,/,/,.,/,/
Nc1ccc(-c2c3ccc(=O)cc-3oc3cc(O)ccc23)cc1C(=O)O,.,.,45,.,.,.
CNC(=O)c1nnsc1S(=O)c1ccc(Cl)cc1 (centres undefined),/,.,/,.,.,.
C#CCn1c(=NC(=O)c2ccccc2S(C)(=O)=O)sc2cc([N+](=O)[O-])ccc21,/,/,/,.,/,/
CC(=NNC(=O)C1CCCN(S(=O)(=O)c2ccccc2)C1)c1ccccn1 (centres undefined),/,/,/,49,/,/
SMILES,Rv3671c inh,FadD28 binding,UGM FP inh,PriA SSB inh,PrPC TRFRET,PrP 5UTR inh
Cc1ccc(S(=O)(=O)N2CCOC23CCN(C(=O)c2cc(Cl)ccc2Cl)CC3)cc1,.,.,.,.,.,.
CCN(CC)c1nc(N)c2c(N)nc3c(c2c1C#N)CC(c1ccccc1)O3 (centres undefined),.,.,.,.,.,.
O=C1c2ccccc2C(=O)N1CC1c2ccccc2CCN1C(=O)C1CCCCC1 (centres undefined),.,.,.,.,.,.
Cc1ccc(NC(=O)CN2C(=O)N/C(=C/c3cccn3-c3ccc(C(=O)O)cc3)C2=O)cc1,.,17.8,.,.,.,.
CC1CC1C(=O)Nc1nc(-c2ccccn2)cs1 (centres undefined),.,.,.,60,.,.
O=C(NC1CCN(C(=O)Nc2cccc(F)c2)CC1)c1ccco1,.,.,.,58,.,.
c1ccc(N2CCN(c3nc(NCc4ccco4)c4ccccc4n3)CC2)cc1,.,.,.,40,.,.
COc1cccc(NC(=O)C(=O)Nc2cc([N+](=O)[O-])ccc2C)c1,/,/,/,.,/,/
CC[C@@H](C)[C@H](NC(=O)OC(C)(C)C)c1nnc(S(=O)(=O)Cc2cc(C)ccc2C)o1,.,.,.,.,.,.
CCOc1ccc(C2C(=C(O)c3ccc4c(c3)OCCO4)C(=O)C(=O)N2CCCn2ccnc2)cc1OC (centres undefined),/,/,/,.,/,/
Cc1sc2ncnc(SCC(=O)Nc3c(F)cccc3F)c2c1C,/,/,/,.,/,/
COc1ccccc1OCC(=O)Nc1ccc2c(c1)C(=O)N(CC1CCCO1)C2=O (centres undefined),.,.,.,.,.,.
O=C(/C=C/c1ccco1)N1CCc2cc(S(=O)(=O)NC3CCCC3)ccc21,/,/,/,.,/,/
CCOC(=O)CSc1ccc(NC(=O)C(C)C)nn1,/,/,/,.,/,/
O=[N+]([O-])c1nn(-c2cccc(Cl)c2)n(O)c1=NC1CCCCCC1,/,/,/,66,/,/
O=C1NN(c2ccc(Cl)cc2)C(=O)/C1=C\c1ccc(-c2cccc(C(=O)O)c2)o1,/,23,/,.,.,.
CCOC(=O)CN1C=C(c2ccc3ccccc3n2)C(C[N+](=O)[O-])c2ccccc21 (centres undefined),.,.,17,.,/,.
O=C(O)c1ccc(=O)[nH]n1,/,/,/,41.0,/,/
O=C(NCC1CCN(C(=O)c2cccnc2)CC1)C(=O)Nc1cccnc1,/,/,/,.,/,/
CCOC(=O)c1ccc(NC(=S)NNC(=O)C2(C)CC2(Cl)Cl)cc1 (centres undefined),.,15.1,.,.,.,.
Cc1ccc(C=NNc2cn[nH]c(=O)n2)o1,/,/,/,.,/,/
CC(=O)Nc1ccc(-c2sc(Nc3cccc4ccccc34)n[n+]2-c2ccccc2)cc1,.,.,.,63,.,.
Cc1ccc(-n2ncc3c(SCC(=O)c4ccccc4)ncnc32)c(C)c1,/,/,/,.,/,/
CSc1ccccc1C(=O)Nc1nc(-c2ccc(F)cc2)cs1,/,/,/,.,/,/
CCCN(CCC)c1ccc(C(=S)N2CCOCC2)cc1,/,/,/,37,/,/
SMILES,Rv3671c inh,FadD28 binding,UGM FP inh,PriA SSB inh,PrPC TRFRET,PrP 5UTR inh
O=C(CSc1cccc2cccnc12)Nc1cc(Cl)cc(Cl)c1,/,/,/,57,/,/
Cc1ccc(S(=O)(=O)CCC(=O)Nc2nc(-c3ccccn3)cs2)cc1,.,.,.,.,.,.
CCCCC(O)=C1C(=O)CCCC1=NCCc1c(C)[nH]c2ccccc12,/,/,/,.,/,/
O=C(CN1CCN(C(=O)CNC(=O)c2ccc3c(c2)OCO3)CC1)Nc1ccc(F)cc1,.,.,.,53,.,.
O=[N+]([O-])c1ccc(C2CCCCC2=NOCc2ccccc2F)c([N+](=O)[O-])c1 (centres undefined),/,/,/,50,/,/
Cc1ccc(NC(=O)CNc2ccccc2N2CCCC2=O)cc1S(=O)(=O)N1CCOCC1,/,21,/,.,.,.
CCOc1ccc(CC(=O)Oc2cc(C)[nH]c(=O)c2[N+](=O)[O-])cc1,/,/,/,.,/,/
CC(=O)Nc1cccc(NC(=O)CSc2nc(C3CC3)nc3ccccc23)c1,.,.,.,.,.,.
